TRb SRC2 PPI – TRbeta-SRC2 interaction inhibition. P10828. AID 1469. 280,000 compounds, 0.065% hits. Potency, µM (series often up to 106 µM), without a hit: at the highest dose activity change, negative = inhibition, usual class: inhibitors. TRbeta-SRC2 peptide binding, fluorescence polarization; receptor liganded with 1 µM T3;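 also: plate controls were bound peptide for no effect and peptide without receptor for full effect; nearly all actives have a fitted effect of over 50% in size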
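Human TRb LBD (0.6 uM) plus Texas Red-labeled SRC2 peptide (20 nM), 1uM T3, 5% DMSO, 5 hr at ambient temperature. Decreased polarization (555/632 nm) flags inhibition; data normalized to free and bound peptide controls.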
Tau ThT inhib – blocks human tau fibril formation measured by thioflavin T; recombinant tau K18 P301L, heparin-induced fibrillization, ThT fluorescence; Potency, µM (series often up to 57.4 µM), inactives show at the highest dose activity, negative = inhibition, hits mostly inhibitors; 270,000 compounds, 2.1% hits; also: nearly all actives have a fitted effect of over 55% in size
Target sequence (P10636 561-689 P618L limits assumed): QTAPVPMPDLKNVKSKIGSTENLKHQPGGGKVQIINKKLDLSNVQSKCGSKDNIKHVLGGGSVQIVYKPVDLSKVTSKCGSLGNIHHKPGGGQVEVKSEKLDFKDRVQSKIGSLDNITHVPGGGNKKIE
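Heparin-induced (20 uM) aggregation of recombinant human K18 P301L tau, 15 uM unlabeled with 0.24 uM labeled, pH 7 acetate buffer, 6 hr at 37 C with compound. Fibrils quantified by 30 uM ThT fluorescence after 1 hr ambient incubation.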
Tau fluor counter – counter-screen for tau fibril formation inhibitors; tau K18 P301L Alexa594 fluorescence, heparin fibrillization; Potency, µM (highest dose often 57.7 µM), for the others: at the top dose activity change, negative = decrease; 280,000 compounds, 0.93% hits; AID 1463; also: nearly all actives have a fitted effect of over 55% in size
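Human tau K18 P301L (15 uM unlabeled, 0.24 uM Alexa 594-labeled) in 100 mM sodium acetate pH 7 with 20 uM heparin, 6 hr at 37 C. ThT 30 uM added, 1 hr ambient; Alexa 594 FP and total fluorescence read at 555/632 nm.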
GoLoco inh red – inhibitors of human Gai1-RGS12 GoLoco interaction (red fluorophore); Potency, µM (highest dose often 61.6 µM), for the others: at the top dose activity, negative = inhibition, actives largely listed as inhibitors; 230,000 compounds, 0.44% hits; P63096; Gai1:RGS12 GoLoco peptide FP, rhodamine, 10 min; active = well fitted inhibition curve with a large enough effect, not every such curve was filed as active; inactive = no such curve, though single readings can be large or run the other way; also: nearly all actives have a fitted effect of over 30% in size
Target sequence (P63096 whole entry, looked up): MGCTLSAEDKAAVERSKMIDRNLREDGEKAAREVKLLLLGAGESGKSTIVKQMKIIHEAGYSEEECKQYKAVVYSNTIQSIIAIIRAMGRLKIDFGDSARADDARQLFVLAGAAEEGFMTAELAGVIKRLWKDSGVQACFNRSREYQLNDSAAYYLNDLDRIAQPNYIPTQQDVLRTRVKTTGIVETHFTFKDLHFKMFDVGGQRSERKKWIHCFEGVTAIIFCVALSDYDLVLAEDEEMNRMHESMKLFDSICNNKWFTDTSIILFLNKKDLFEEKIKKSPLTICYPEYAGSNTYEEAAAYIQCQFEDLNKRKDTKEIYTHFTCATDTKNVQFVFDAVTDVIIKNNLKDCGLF
TR SRC2 fluor cs – Texas Red fluorescence interference in TRb-SRC2 counter-screen | Potency, µM (top dose mostly 106 µM), inactives show top-dose fluorescence change, negative = quenching | TRb/SRC2 Texas Red total fluorescence interference | AID 1479 | 280,000 compounds, 0.29% hits; active = well fitted curve in either direction with a large enough effect; inconclusive = small, poorly fitted or top-dose-only effect
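Human TRb ligand-binding domain at 0.6 uM with 20 nM Texas Red SRC2 peptide in Tris buffer containing 1 uM T3 and 5% DMSO, incubated with compound 5 h at ambient temperature. Total fluorescence (555/632 nm) calculated as parallel + 2 × perpendicular.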
Tau fibril FP – inhibitors of human tau fibril formation; K18 P301L tau heparin fibrillization, Alexa594 FP, 6 h; Potency, µM (titrated, usually from 57.7 µM), for the others: at the top dose activity, negative = inhibition, hits mostly inhibitors; 280,000 compounds, 0.39% hits; AID 1468; also: nearly all actives have a fitted effect of over 55% in size
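Recombinant K18 P301L […], labeled with Alexa 594 at 0.24 uM over 15 uM unlabeled; heparin inducer 20 uM final; 37 C, 6 hr; FP endpoint.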
The depositor's hits bear a star; u = inconclusive; x = no result given; [ ] = remark or other dose. An excerpt weighted towards active compounds, which were near 3.2% of everything screened. Unless noted, calls follow the shape of the dose curve; as a rule, active = well fitted curve in the direction sought with a large enough effect; inconclusive = small, poorly fitted or top-dose-only effect, or another doubt; inactive = no such curve, though single readings can be large; an effect the other way counts as inactive or inconclusive. Unless noted, % is scaled to controls: 0 for no effect and ±100 for the full control effect; potency is read from the fitted curve at half-maximal effect.

SMILES	TRb SRC2 PPI	Tau ThT inhib	Tau fluor counter	GoLoco inh red	TR SRC2 fluor cs	Tau fibril FP
CN(C)c1ccc(/C=N\NC(=O)c2cccc3cc[nH]c23)cc1	6.3%	10µM*	u	-1.4%	-5.8%	0.0%
Cc1c(-c2cccc(NC(=O)Nc3ccc(Cl)cc3)c2)nc2ncccn12	-0.7%	12.7%	10µM*[quencher]	x	-1.5%	20µM*
c1ccc2c(c1)SCc1c-2[nH]c2ccccc12	5.2%	x	x	x	-3.4%	x
CCn1cc(S(=O)(=O)c2ccccc2)c(=O)c2cc(F)c(N3CCCC3)cc21	3.4%	2.7%	-0.2%	x	10.3%	0.4%
CCOC(=O)c1ccc(NC(=O)c2nc[nH]c2C(=O)N[C@@H](CC(C)C)C(=O)OC(C)(C)C)cc1	-0.6%	u	u	1.3%	-0.2%	u
Brc1ccc(-c2csc(Nc3nc(-c4ccc(Br)cc4)cs3)n2)cc1	-7.4%	u	8.91µM*[quencher]	2.6%	-0.6%	2.1%
COC(=O)c1ccc(NC(=S)Nc2ccc(O)cc2)cc1	-13.6%	-14.6%	-12.7%	-1.6%	2.3%	1.2%
COc1cccc(-c2nc(SCC(=O)Nc3ccc4c(c3)OCO4)c(-c3ccccc3)[nH]2)c1	-5.9%	u	7.94µM*[quencher]	x	-1.4%	-5.6%
O=[N+]([O-])c1cc2oc3c(c2c(C=NCc2ccncc2)c1O)CCCC3	-3.7%	10µM*	u	5.2%	-9.7%	u
CC(=O)NN1C(=O)/C(=C\c2ccccc2)SC1=S	-0.6%	-9.5%	-11.7%	-9.5%	-2.3%	-8.2%
CCOC(=O)c1c(NC(=O)CSc2cn(CCNC(=O)c3ccccc3F)c3ccccc23)sc2c1CCCC2	0.1%	-8.5%	u	x	u	-20.0%
Cc1cc(SCC(=O)c2ccc(O)c(O)c2)nc2ccccc12	1.9%	u	28.2µM*[quencher]	10.2%	-1.8%	-5.7%
CCOc1ccc(-c2nc(SCC(=O)Nc3ccc4c(c3)OCO4)c(-c3ccc(F)cc3)[nH]2)cc1	1.9%	u	u	x	-5.3%	1.7%
CCCS(=O)(=O)c1ncc(Cl)c(C(=O)Nc2c(C(=O)Nc3ccccc3)oc3ccccc23)n1	4.5%	7.08µM*	u	x	u	-7.9%
Nc1nonc1OCCN1CCN(c2ccc([N+](=O)[O-])c3cccnc23)CC1	-3.4%	17.8µM*	u	-5.7%	-3.8%	-0.9%
CC(C)c1ccc(OCC(=O)Nc2c(Cl)ccc3nsnc23)cc1	-1.2%	-6.7%	-13.9%	x	5.4%	1.1%
Cc1ccc(C)c(Nc2cc(C(=O)NCCCN(C)C3CCCCC3)c3ccccc3n2)c1	-2.6%	u	u	x	-2.5%	5.8%
CC(/C=C/c1ccccc1)=N\Nc1nc(-c2ccccc2)cs1	0.8%	7.94µM*	11.2µM*[quencher]	3.5%	-3.2%	11.4%
COc1ccc2[nH]c(C)c(CCNc3ccc(C(F)(F)F)cc3[N+](=O)[O-])c2c1	8.1%	u	11.2µM*[quencher]	5.9%	-1.0%	u
Cc1c(N=C2C=C(Br)C(=O)C(Br)=C2)c(=O)n(-c2ccccc2)n1C	0.7%	15.8µM*	15.8µM*[quencher]	-3.1%	1.4%	25.1µM*
CCC1CN(C(=O)N2CCC(C(=O)N(C)Cc3ccccc3)CC2)c2ccccc2O1 (stereo not drawn)	-3.3%	4.4%	-13.9%	x	-9.6%	-7.2%
O=[N+]([O-])c1ccc(NC(=S)NCCc2ccc(F)cc2)cc1	4.4%	u	14.1µM*[quencher]	-3.7%	3.8%	u
COc1ccc(N/N=C(\C=N\O)C(=O)c2ccc(OC)cc2)cc1	5.2%	12.6µM*	u	-1.2%	-4.2%	15.6%
COc1ccc(NC(=S)NNc2ccc([N+](=O)[O-])cc2S(=O)(=O)Nc2ccc(C)cc2C)cc1	-1.0%	31.6µM*	14.1µM*[quencher]	138.8%	0.9%	-5.1%
CCn1c(C)c(C(C)=O)c(N2CCN(c3ccccc3)CC2)nc1=S	-6.1%	22.4µM*	-19.0%	16.8%	6.4%	u
COC(=O)COc1ccc(C2C(C(=O)OC)=C(C)NC3=C2C(=O)c2ccccc23)cc1OC (stereo not drawn)	-5.7%	14.1µM*	14.1µM*[quencher]	x	-2.4%	6.0%
O=C(Nc1ccc(N2CCN(c3ncccc3C(F)(F)F)CC2)nc1)c1cccs1	-1.0%	7.94µM*	12.6µM*[quencher]	15.6%	-3.6%	9.4%
